Bioassay records as filed in PubChem BioAssay.
Shiga inhibitor – A qHTS for Small Molecule Inhibitors of Shiga Toxin; Vero cells, Shiga toxin protein synthesis inhibition reporter; inhibition, % at 38.7 µM; AID 2315, 2010; hit rate 9.2% among 290,000; in the data active = inhibition mostly above about 28%, no sharp cut-off; inactive = mostly below about 43%; also: 0% is about no effect
LASV entry inh – qHTS for Inhibitors of binding or entry into cells for Lassa Virus; Lassa virus pseudotype entry inhibition, cell reporter; Potency, µM (top dose mostly 37.9 µM), without a hit: at the top dose activity change, negative = inhibition, usual class: inhibitors; hit rate 1.2% among 300,000; AID 540256, 2011; calls by dose curve; tested in HEK293 cells; also: potency is read from the fitted curve at half-maximal effect; % is scaled to controls: 0 for no effect and ±100 for the full control effect; nearly all actives have a fitted effect of over 50% in size
FMDV antiviral – High Throughput Screening for Foot and Mouth Disease Virus Antivirals. FMDV antiviral cell-based qHTS. Potency, µM (series often up to 57.9 µM), without a hit: at the highest dose activity change, negative = inhibition, hits mostly inhibitors. hit rate 1.2% among 410,000. AID 1159524, 2015; calls by dose curve; tested in HEK293T cells; also: read-out not given here; potency is read from the fitted curve at half-maximal effect; % is scaled to controls: 0 for no effect and ±100 for the full control effect; nearly all actives have a fitted effect of over 45% in size
MARV entry inh – qHTS for inhibitors of binding or entry into cells for Marburg Virus. hit rate 1.8% among 300,000. AID 540276, 2011. Marburg virus pseudotyped entry inhibition, cell reporter. Potency, µM (highest dose often 37.8 µM), inactives show at the highest dose activity change, negative = inhibition, hits mostly inhibitors; calls by dose curve; tested in HEK293 cells; also: potency is read from the fitted curve at half-maximal effect; % is scaled to controls: 0 for no effect and ±100 for the full control effect
HCV inh – qHTS Assay for Inhibitors of Hepatitis C Virus (HCV); Huh7.5.1 HCVcc-Cre infection, luciferase reporter, 44 h; Potency, µM (series often up to 41.8 µM), inactives show top-dose activity change, negative = inhibition, hits mostly inhibitors; hit rate 3.4% among 340,000; AID 651820, 2012; active = well fitted inhibition curve with a large enough effect; inconclusive = small, poorly fitted or top-dose-only effect, or another doubt; inactive = no such curve, though single readings can be large or run the other way; also: potency is read from the fitted curve at half-maximal effect; % is scaled to controls: 0 for no effect and ±100 for the full control effect
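HCVcc-Cre virus at an moi near 0.5 was added right after compound to cells cultured 4 h from seeding (1,000 cells/well). Luciferase activity was determined 44 h later, 15 min after substrate addition at RT.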
Cycloheximide cs – Cycloheximide Counterscreen for Small Molecule Inhibitors of Shiga Toxin; hit rate 12% among 300,000; max response, %; cell reporter, cycloheximide protein synthesis inhibition counterscreen; in the data active = max response mostly above about 13%, no sharp cut-off; inactive = mostly below about 14%; also: read at 38.3 µM for the half of the compounds with a filed dose; 0% is about no effect
* marks the source's active call; other numbers are inactive results; ? = inconclusive; nt = no result given; [ ] = remark or other dose. The list is not random: actives were taken first. Their share in the collection is about 13%.

SMILES	Shiga inhibitor	LASV entry inh	FMDV antiviral	MARV entry inh	HCV inh	Cycloheximide cs
COc1ccccc1N=Nc1c(C)noc1C	7.5	18.1%	-11.2%	0.1%	?	7.3
COc1cccc(CC(=O)Nc2ccc(-c3nc4ccccc4s3)cc2)c1	nt	19.7%[46.1 µM]	20.0%	nt	nt	nt
COc1ccccc1NC(=O)/C=C1\NC(=O)CS1	83.9	-10.1%	29.5%	-8.6%[46.1 µM]	17.6%	45.0
Cc1ccc(-n2ncc(C(=O)N3CCN(C4CCCCC4)CC3)c2C2CCN(C(=O)OC(C)(C)C)CC2)cc1C	nt	2µM*	?	nt	nt	nt
CCCc1nc(SCC(=O)Nc2ccc(N3CCOCC3)cc2)c2ccccc2n1	-2.2	12.8%	?	0.708µM*	-15.1%	-0.4
O=C(N/N=C/c1ccc[nH]1)c1ccc(O)cc1	100.7*	?	25.4%	?	-4.8%	27.5*
COc1ccc(-c2noc(CCC(=O)Nc3cccc(C)c3C)n2)cc1OC	nt	16.7%[46.1 µM]	-13.4%	-2.6%[46.1 µM]	nt	nt
Cc1cc(C(=O)Nc2ccc3c(c2)OCCO3)nn1C(C)(C)C	140.0*	nt	56.5%	nt	-9.6%	78.9*
COc1ccccc1OCC(=O)Nc1nc(C)c(C)s1	91.1*	12.6µM*	31.8%	?	?	27.0*
CC(C)n1ncc2c(C(=O)NCc3cccnc3)cc(C3CC3)nc21	nt	nt	30.6%	nt	7.94µM*	nt
CC(C)C[C@H](NC(=O)[C@@H]1Cc2c([nH]c3ccccc23)C2c3ccccc3C(=O)N21)C(=O)N1CCC[C@@H]1C(=O)O (stereo not given in full)	-2.0	nt	-4.8%	nt	-60.9%	-1.9
O=C(NCCc1ccc(F)cc1)C1CCC(=O)N(CC2CCCCC2)C1 (stereo not given)	nt	nt	-7.4%	nt	nt	nt
COc1cc(CN2CCCCCC2)cc(Br)c1O	-2.2	27.4%[46.1 µM]	-5.3%	-9.8%[46.1 µM]	-3.0%	-2.7
CC(=O)c1c(C)[nH]c(C(=O)NCCC2=CCCCC2)c1C	105.2*	?	7.6%	?	?	49.0*
CCCCc1cc(O)c(CCCC)c(O)c1	39.5*	?	22.9%	-5.6%[46.1 µM]	?	39.2*
Cc1c(C(=O)Nc2nonc2-c2ccc(F)cc2)oc2ccc(F)cc12	2.9	?	?	?	?	14.8
CCOc1ncccc1C(=O)OCc1ccc(Cl)cc1	16.7	?	-10.0%	-28.7%	-6.6%	15.3
O=C(O)CCC(=O)Nc1ccccc1C(=O)NCCc1ccccc1	72.6*	18.3%	22.9%	?	22.7%	44.8*
Cc1cnc(NC(=O)C2COc3ccccc3O2)s1 (stereo not given)	39.0	?	-63.7%	7.94µM*	0.9%	12.6
CCOC(=O)C1(CCCc2ccccc2)CCN(Cc2nccn2CC)CC1	5.5	?	?	?	10µM*	-0.6
N#CC(=C1CCCC1)c1nc(-c2ccccc2)cs1	103.4*	-2.3%	2.3%	-6.0%	?	54.3*
Cc1ccc(CNc2nc3ccccc3n2C)o1	51.5*	-3.1%	57.1%	-8.7%	11.9%	54.3*
C[C@@H](C(=O)NCc1ccccc1)[C@H]1C[C@]1(C)[C@H](NC(=O)OCc1ccccc1)c1ccccc1	-12.9	?	-20.9%	?	?	-4.2
CN1CCN(CC(=O)N2CCn3c4c(c5cc(C6CCCCC6)ccc53)CCCC42)CC1 (stereo not given)	1.3	?	?	?	7.94µM*	-2.4
O=C(Nc1ncc([N+](=O)[O-])s1)C1CCN(S(=O)(=O)c2cnc[nH]2)CC1	19.9	14.9%	nt	2.8%	9.2%	5.9
SMILES	Shiga inhibitor	LASV entry inh	FMDV antiviral	MARV entry inh	HCV inh	Cycloheximide cs
O=C(Nc1cnc2sc3c(n2c1=O)CCCC3)c1ccc(F)cc1	44.0*	?	16.3%	23.4%	?	25.4*
CCOC(=O)c1c(C)[nH]c(C(=O)COC(=O)c2ccccn2)c1C	99.6*	7.7%	0.0%	16.1%	-2.8%	37.7*
COc1cc(C(=O)Nc2ccc3ccccc3c2)cc(OC)c1OC	25.7	-11.3%[46.1 µM]	20.0%	1.41µM*	?	13.7*
CC1=C(C(=O)NCc2ccccc2Cl)C2(CCCCCC2)OC1=O	nt	-1.9%[46.1 µM]	-4.0%	nt	nt	nt
N#CC(=C1CCCC1)c1nc(-c2cc3ccccc3oc2=O)cs1	50.7*	?	nt	?	-9.0%	32.3*
O=C(CSc1ccc(Cl)cc1)c1ccco1	64.8*	-31.1%	18.7%	-2.5%	-21.1%	41.6
Cc1ccccc1C(=O)NCC(=O)NNC(=S)NC(=O)c1ccccc1	-1.8	11.3%	-16.7%	?	18.3%	-3.0
